Active and inactive are the calls of the source.
How the values were obtained:
Albumin (Bos taurus) = Albumin (Bos taurus) (UniProt P02769); assay: bovine serum albumin binders on microarray, profiling panel, artefact control for SMM control protein annotation, biochemical, small-molecule microarray, Alexa647 label, 635/667 nm fluorescence (AID 1118); conditions: BSA-A647 binding, fluorescence 635 nm, higher = more signal;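 note: score merges 667 nm emission intensity and signal-to-noise per printed compound spot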
[1] = small-molecule microarray binders of probe aXIP, primary screen, biochemical, NeuroSMM set, 635/667 nm fluorescence (AID 1119); conditions: higher = more signal, called active from +8 up or from −8 down;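 note: probe is the protein aXip251-270 applied at 1 µg/mL to compound-printed slides; binding of probe to printed compounds measured as 667 nm fluorescence plus signal to noise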
[2] = small-molecule binders of probe aNOTCH3, primary screen, biochemical, small-molecule microarray, 635/667 nm fluorescence (AID 1120); conditions: higher = more signal;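 note: probe is a biotin-tagged antibody raised against NOTCH3 rather than NOTCH3 protein; score merges spot fluorescence near 667 nm with spot signal to noise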
[3] = small-molecule binders of probe aNOTCH2, primary screen, biochemical, small-molecule microarray, 635/667 nm fluorescence (AID 1121); conditions: higher = more signal;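 note: score merges feature fluorescence read at 667 nm with its signal to noise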
[4] = target: Carbonic anhydrase 2 (Homo sapiens) (UniProt P00918); assay: CAII small-molecule binders, profiling panel, biochemical, small-molecule microarray, Alexa647-labelled CAII (AID 1122); conditions: CAII-A647 binding fluorescence, higher = more signal
[5] = COS7 lysate on small-molecule microarray, probe aHis, 635 nm (AID 1123); conditions: COS7 cell lysate, fluorescence, higher = more signal;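 note: z-score combines 667nm fluorescence intensity with signal-to-noise per printed compound spot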
[6] = compound binding in COS7 lysate, probe aLAP1, primary screen, cell lysate, small-molecule microarray (AID 1124); conditions: probe aLAP1, fluorescence, higher = more signal;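 note: lysate comes from COS7 cells expressing LAP1 and is applied at 0.3 µg/mL; score merges spot fluorescence near 667 nm with signal-to-noise over triplicate slides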
Sam68 (KHDRBS1) = assay: Sam68 small-molecule binders, primary screen, biochemical, small-molecule microarray, 635 nm fluorescence (AID 1125); conditions: small-molecule microarray binding, higher = more signal;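 note: score merges 667 nm channel intensity with signal to noise over triplicate slides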
[7] = test system: Chordin-like protein 2 (CHRDL2); assay: CHRDL2 small-molecule binders, primary screen, biochemical, small-molecule microarray, 635 nm fluorescence (AID 1126); conditions: small-molecule microarray binding, fluorescence 635 nm; higher = more signal;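 note: printed compound slides probed with Chrdl2 protein at 4 µg/mL for 1 h at 4 C; score merges 667 nm emission intensity with signal to noise over three replicate slides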
[8] = target: Concanavalin-A (Canavalia ensiformis) (UniProt P02866); assay: ConA small-molecule binders, primary screen, artefact control for SMM control protein annotation, biochemical, small-molecule microarray, Alexa647 label, 635 nm (AID 1127); conditions: ConA-A647 binding fluorescence, higher = more signal;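 note: z combines 667 nm emission intensity with signal-to-noise across three replicate slides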
Sequence of Concanavalin-A (Canavalia ensiformis) (P02866 whole entry, looked up): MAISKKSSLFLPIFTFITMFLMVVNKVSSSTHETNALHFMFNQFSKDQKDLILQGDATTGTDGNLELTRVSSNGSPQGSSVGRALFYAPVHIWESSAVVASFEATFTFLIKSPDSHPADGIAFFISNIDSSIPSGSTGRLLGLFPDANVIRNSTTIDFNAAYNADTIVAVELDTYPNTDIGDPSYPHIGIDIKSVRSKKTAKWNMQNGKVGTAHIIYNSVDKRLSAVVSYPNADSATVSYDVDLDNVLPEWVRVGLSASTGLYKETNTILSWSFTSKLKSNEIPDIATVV

Sequence of Albumin (Bos taurus) (P02769 whole entry, looked up): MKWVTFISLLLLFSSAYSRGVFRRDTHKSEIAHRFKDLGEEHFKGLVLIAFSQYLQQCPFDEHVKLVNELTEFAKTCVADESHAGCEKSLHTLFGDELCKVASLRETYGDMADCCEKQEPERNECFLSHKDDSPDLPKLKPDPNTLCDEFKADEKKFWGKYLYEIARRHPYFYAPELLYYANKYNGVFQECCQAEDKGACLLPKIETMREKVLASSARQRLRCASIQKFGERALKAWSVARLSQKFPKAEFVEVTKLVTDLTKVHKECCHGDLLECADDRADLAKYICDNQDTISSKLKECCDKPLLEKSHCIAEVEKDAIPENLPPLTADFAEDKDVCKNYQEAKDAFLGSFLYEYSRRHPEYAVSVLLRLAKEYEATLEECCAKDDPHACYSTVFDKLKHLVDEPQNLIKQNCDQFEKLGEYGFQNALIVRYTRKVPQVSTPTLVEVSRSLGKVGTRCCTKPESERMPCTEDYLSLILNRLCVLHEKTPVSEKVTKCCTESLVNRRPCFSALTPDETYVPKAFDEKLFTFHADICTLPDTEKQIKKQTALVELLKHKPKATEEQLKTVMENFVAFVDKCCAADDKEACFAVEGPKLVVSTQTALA

SMILES | composite z-score (Albumin (Bos taurus)) | composite Z-score [1] | composite z-score [2] | composite z-score [3] | composite z-score [4] | composite z-score [5] | composite z-score [6] | composite z-score (Sam68 (KHDRBS1)) | composite z-score [7] | composite z-score [8]
CN(C)C(=O)[C@@]1(CCS(=O)(=O)c2ccccc2)N=C(c2ccc(OCCCO)cc2)O[C@H]1c1ccccc1N=[N+]=[N-] | 0.856 | -0.288 (inactive) | 0.488 | -0.112 | 0.669 | 2.13 | 0.521 | 1.29 | -0.0717 | 0.972
CC(=O)NCCCC[C@@H]1NC(=O)[C@@H]2C[C@H](C(=O)NCCCCCC[N+](C)(C)C)[C@H](c3ccc(O)cc3)N2C1=O | -0.78 | 0.0461 (inactive) | -0.0611 | -0.0173 | 0.188 | 1.17 | -0.414 | 0.992 | 0.965 | 0.301
COCCOC(=O)N1C(=O)[C@@]2(c3cc(C#CCCO)ccc31)[C@H](c1ccc(O)cc1)N1[C@H](c3ccccc3)[C@H](c3ccccc3)OC(=O)[C@H]1[C@@H]2C(=O)N1CCc2cc(OC)c(OC)cc2C1 | -0.997 | 0.454 (inactive) | 0.341 | 0.305 | 0.345 | 1.48 | 1.07 | 1.32 | 0.789 | 1.06
CCOC(=O)C1=C(C(=O)OCC)N(S(=O)(=O)CC[Si](C)(C)C)[C@H](c2ccccc2)CC1 | 0.565 | -0.463 (inactive) | 0.112 | -0.075 | 0.443 | 0.727 | -0.102 | 1.3 | -0.0267 | 1.14
COc1ccc([Si](C)(C)[C@H]2[C@H](CC(=O)N3Cc4ccccc4C[C@H]3CO)O[C@@]3(C(=O)N(Cc4cccc(N5C(=O)c6cccc7cccc5c67)c4)c4ccccc43)[C@@H]2C)cc1 | -0.0311 | 0.285 (inactive) | -0.332 | -0.114 | 0.295 | 1.32 | 0.271 | 1.15 | 1.33 | 0.872
COCCOC(=O)N1C(=O)[C@@]2(c3cc(C#CC4(O)CCCCCC4)ccc31)[C@H](c1ccc(OCCO)cc1)N1[C@H](c3ccccc3)[C@H](c3ccccc3)OC(=O)[C@H]1[C@@H]2C(=O)N1CCCCCCC1 | 0.571 | 1.12 (inactive) | 1.14 | 0.0899 | 0.357 | 2.47 | 1.02 | 1.31 | 0.744 | 1.15
C=CCOC(=O)[C@H]1[C@@H]2C(=O)O[C@@H](c3ccccc3)[C@@H](c3ccccc3)N2[C@@H](c2ccc(OCCOC(=O)[C@@H]3C[C@@H]4C(=O)N[C@@H](Cc5ccccc5)C(=O)N4[C@@H]3c3ccc(O)cc3)cc2)[C@]12C(=O)Nc1ccccc12 | 0.527 | 0.129 (inactive) | 0.0382 | -0.181 | 0.67 | 1.74 | 0.509 | 1.3 | 1.11 | 1.16
C=C(CCCC)/C(=C/C[C@H](OC(C)=O)c1cccc(OCCO)c1)c1cc(C(=O)OC)ccc1OC | 0.387 | -0.822 (inactive) | -0.21 | -0.132 | 0.355 | -0.148 | 0.147 | 0.302 | -0.149 | -0.795
C[N+](C)(C)CCCCCCNC(=O)[C@H]1C[C@H]2C(=O)NCC(=O)N2[C@H]1c1cccc(OCCO)c1 | -0.27 | 0.536 (inactive) | 0.11 | -0.0877 | 0.594 | 1.05 | 0.662 | 0.562 | 1.36 | 0.907
COC(=O)C1=CC(CCCO)=CC(C2CC2)N(Cc2cccc(OC(F)(F)F)c2)C=C1C(=O)OC (stereo not given) | 0.896 | 0.816 (inactive) | -0.0039 | -0.138 | 0.806 | 2.23 | 0.637 | 1.26 | -0.745 | 0.449
CN1C=C(C(=O)OCCS(C)(=O)=O)C(C(=O)OCCS(C)(=O)=O)=CC(CCCO)=CC1c1ccc(CN2CCCC2)cc1 (stereo not given) | 0.676 | 0.48 (inactive) | 0.405 | -0.146 | 0.746 | 1.87 | -0.197 | 1.3 | 0.369 | 0.907
CCN(CC)c1ccc(N2CC=CC34O[C@@H]5C=CCOC(=O)[C@@H]5[C@H]3C(=O)N(CCO)[C@@H]4C2=O)cc1 (stereo not given in full) | -0.869 | 2.39 (inactive) | 0.0035 | -0.24 | 0.913 | -0.368 | -0.714 | -0.683 | -1.83 | -1.14
COC(=O)[C@H](Cc1ccc(O)cc1)N1CC2=CCCC=C[C@@H]2[C@H]1[C@H](O)Cc1ccccc1 | 0.293 | -0.223 (inactive) | -0.0319 | -0.0772 | 0.669 | 0.16 | -0.0126 | -0.163 | 0.706 | 0.295
CCCC=C(CCC)[C@@H](NC(=O)c1ccco1)c1ccc(C(=O)OC)cc1 | 0.779 | -0.0549 (inactive) | 0.281 | -0.0222 | 0.669 | 2.72 | 0.0767 | 1.31 | -0.618 | 0.939
COCCCNC(=O)[C@@]1(Sc2ccc(C)cc2)CC(=O)N(C2CCCCC2)[C@@H]1c1ccc(CO)cc1I | 0.68 | 0.441 (inactive) | 0.145 | -0.0096 | 0.481 | 1.8 | 0.0839 | 1.25 | 0.818 | 1.07
CCOC(=O)C[C@H]1[C@H](OC(=O)c2cc3ccccc3oc2=O)[C@@H](NC(=O)C2CCCCC2)c2cc(OCCCO)ccc2N1C(=O)Cc1ccc(OC)cc1 | 0.259 | 0.127 (inactive) | 1.41 | -0.0111 | 0.51 | 0.988 | 0.319 | 0.736 | 0.328 | -0.146
CO[C@H]1O[C@H](CO)[C@@H](OC(=O)Nc2ccccc2)[C@@H]2OC(=O)[C@H](Cc3ccccc3)C/C=C/C[C@@H](Cc3ccccc3)C(=O)O[C@@H]12 | 0.548 | 1.96 (inactive) | 0.177 | 0.371 | 0.559 | 1.28 | 0.597 | 0.921 | 0.152 | 0.628
C=C(CC1([C@@H](NP(=O)(c2ccccc2)c2ccccc2)[C@H]2C[C@@H]2CCN(C(=O)OCC)S(=O)(=O)c2ccc(C)cc2)CC1)c1ccccc1 | 0.963 | 0.39 (inactive) | 0.6 | 0.354 | 0.355 | 2.65 | 0.319 | 0.981 | -0.845 | 0.74
CC(C)C[C@@H]1NC(=O)[C@@H]2C[C@H](C(=O)NCCCC[N+](C)(C)C)[C@H](c3ccc(O)cc3)N2C1=O | -0.857 | 0.541 (inactive) | -0.0866 | -0.153 | 0.705 | 0.83 | 0.678 | 1.09 | 1.37 | 1.02
COc1ccc(CCNC(=O)[C@@]2(Sc3ccc(C)cc3)CC(=O)N(C(C)C)[C@@H]2c2ccc(CO)cc2)cc1 | 0.566 | 0.397 (inactive) | -0.39 | -0.124 | 0.7 | 0.239 | 0.0112 | -0.346 | -2.15 | -0.277
COC(=O)[C@@]1(Cc2ccccc2)[C@@H]2[C@@H](CC(=O)[C@H]2CC(=O)C(=O)N(C)C)CN1C(=O)c1ccccc1 | 0.579 | -0.077 (inactive) | -0.0288 | -0.0928 | 0.838 | 2.87 | 0.712 | -0.125 | -0.641 | 0.596
CCCCC(=C=CC[C@@H](O)c1cccc(OCCO)c1)CCO | 0.319 | -0.462 (inactive) | -0.119 | -0.142 | 0.34 | 0.592 | 0.0297 | 0.158 | -0.596 | -0.0305
CN(C)C(=O)[C@]1(Cc2ccccc2)N=C(c2ccc(OCCCO)cc2)O[C@@H]1c1ccccc1 | 0.62 | 0.572 (inactive) | -0.046 | -0.0531 | 0.687 | 2.68 | 0.429 | 0.978 | -1.01 | 0.915
CC(C)C[C@H]1NC(=O)[C@@]23C(=O)N[C@@H](Cc4ccccc4)C2[C@H](C)[C@@]2(C)O[C@H]2C3/C=C/C/C=C\CNC(=O)[C@@H]2CCCN2C1=O (stereo not given in full) | 0.773 | 0.119 (inactive) | 0.0694 | -0.176 | 0.725 | 1.23 | 0.145 | 0.975 | 0.293 | 0.276
CC(=O)c1ccc(C(O)C2C=CC3C(=O)N(C)C(=O)C3N2NC(=O)OC(C)(C)C)cc1 (stereo not given) | 1 | -0.331 (inactive) | 0.103 | 0.119 | 0.885 | 2.61 | 0.366 | 1.29 | -0.971 | 1.17
[N-]=[N+]=NCc1ccccc1C[C@]1(C(=O)N2CCOCC2)N=C(c2ccc(OCCCO)cc2)O[C@H]1c1ccccc1CN=[N+]=[N-] | 0.954 | -0.161 (inactive) | 0.598 | 0.502 | 0.802 | 3.34 | 0.853 | 1.3 | -0.655 | 1.14
CCCCN1CC=CC23O[C@@H]4C=CCOC(=O)[C@@H]4[C@H]2C(=O)N(C(CO)C(C)C)[C@@H]3C1=O (stereo not given in full) | -0.709 | -0.0632 (inactive) | -0.279 | -0.14 | 0.321 | -0.665 | -0.304 | -0.616 | -0.0407 | -0.868
C[C@]1(C(=O)NCC(F)(F)F)c2ccccc2C(=O)N(Cc2ccc(OC(F)(F)F)cc2)[C@H]1c1ccc(CO)cc1 | 0.499 | -0.568 (inactive) | -0.179 | -0.171 | 0.481 | 0.751 | 0.0891 | 0.185 | -0.0339 | 0.422
Cc1ccc(S[C@]2(C(=O)NC3CC3)CC(=O)N(Cc3cc(C(F)(F)F)cc(C(F)(F)F)c3)[C@@H]2c2ccc(CO)cc2I)cc1 | 0.0876 | 0.193 (inactive) | -0.512 | 0.381 | 0.554 | 1.18 | 0.959 | 0.964 | 0.452 | 1.07

Source: PubChem BioAssay
